Test results published in PubChem BioAssay (NCI).
Compounds without any hit were thinned out: in the full panel of roughly 83,000, 20% have a hit.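 Interpretation: 100, growth as untreated; towards 0, rising growth inhibition; 0, no net growth; 0 to -100, cell death. Compounds scoring below 10 were considered active.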 Unmarked numbers belong to inactive results. Activity calls are given as the source filed them.

Legend:
Test in all cases: NCI-60 one-dose screen, 48 h (100 = growth as untreated, 0 = no growth, -100 = all killed)
Details in all cases: 10 µM unless noted
SK-MEL-2 melanoma = system: SK-MEL-2 melanoma
EKVX NSCLC = system: EKVX NSCLC
SN12C renal = system: SN12C renal
UO-31 renal = system: UO-31 renal
TK-10 renal = system: TK-10 renal
ACHN renal = system: ACHN renal
CAKI-1 renal = system: CAKI-1 renal
A498 renal = system: A498 renal
CCRF-CEM leukemia = system: CCRF-CEM leukemia
MOLT-4 leukemia = system: MOLT-4 leukemia
SR leukemia = system: SR leukemia
RPMI-8226 leukemia = system: RPMI-8226 leukemia
OVCAR-8 ovarian = system: OVCAR-8 ovarian
OVCAR-5 ovarian = system: OVCAR-5 ovarian
OVCAR-4 ovarian = system: OVCAR-4 ovarian
SK-OV-3 ovarian = system: SK-OV-3 ovarian
IGROV1 ovarian = system: IGROV1 ovarian
HS 578T breast = system: HS 578T breast
NCI/ADR-RES ovarian = system: NCI/ADR-RES ovarian

## O=C(COc1ccc(/C=C2\C(=O)Nc3ccc(Cl)cc32)cc1)Nc1ccc(Cl)cc1
SK-MEL-2 melanoma
  growth: 88.6%
EKVX NSCLC
  growth: 74.9%
SN12C renal
  growth: 53%
UO-31 renal
  growth: 50.8%
TK-10 renal
  growth: 112%
ACHN renal
  growth: 33.3%
CAKI-1 renal
  growth: 34.8%
A498 renal
  growth: 72.4%
CCRF-CEM leukemia
  growth: 47.2%
MOLT-4 leukemia
  growth: 55.5%
SR leukemia
  growth: 44.9%
RPMI-8226 leukemia
  growth: 68.7%
OVCAR-8 ovarian
  growth: 60.1%
OVCAR-5 ovarian
  growth: 69.8%
OVCAR-4 ovarian
  growth: 59.2%
SK-OV-3 ovarian
  growth: 88.3%
IGROV1 ovarian
  growth: 59.8%
HS 578T breast
  growth: 77.6%
NCI/ADR-RES ovarian
  growth: 59.6%

## CC(=O)/C(N=Nc1ccc2oc(=O)ccc2c1)=C(\C)O
SK-MEL-2 melanoma
  growth: 0.338% (active)
EKVX NSCLC
  growth: 30.8%
SN12C renal
  growth: 35.6%
UO-31 renal
  growth: 15.4%
TK-10 renal
  growth: 23.8%
ACHN renal
  growth: 18.2%
CAKI-1 renal
  growth: 33.3%
A498 renal
  growth: 29.8%
CCRF-CEM leukemia
  growth: 13.1%
MOLT-4 leukemia
  growth: 16.4%
SR leukemia
  growth: 9.76% (active)
RPMI-8226 leukemia
  growth: 12.3%
OVCAR-8 ovarian
  growth: 25.1%
OVCAR-5 ovarian
  growth: 50.8%
OVCAR-4 ovarian
  growth: 50%
SK-OV-3 ovarian
  growth: 37.1%
IGROV1 ovarian
  growth: 32.4%
HS 578T breast
  growth: 63.1%
NCI/ADR-RES ovarian
  growth: 13.3%

## COc1ccc(/C(=N\N=C(N)N)c2ccc(Cl)cc2)cc1OC
SK-MEL-2 melanoma
  growth: 99.9%
EKVX NSCLC
  growth: 72.6%
SN12C renal
  growth: 70.8%
UO-31 renal
  growth: 83.7%
TK-10 renal
  growth: 77%
ACHN renal
  growth: 94.8%
CAKI-1 renal
  growth: 50.1%
A498 renal
  growth: 76.5%
CCRF-CEM leukemia
  growth: 67.3%
MOLT-4 leukemia
  growth: 52.5%
SR leukemia
  growth: 42.7%
RPMI-8226 leukemia
  growth: 70.4%
OVCAR-8 ovarian
  growth: 87.2%
OVCAR-5 ovarian
  growth: 78.2%
OVCAR-4 ovarian
  growth: 88.4%
SK-OV-3 ovarian
  growth: 78.5%
IGROV1 ovarian
  growth: 51.5%
HS 578T breast
  growth: 67.5%
NCI/ADR-RES ovarian
  growth: 99.3%

## CCc1cccc2c3c(sc12)C(c1ccc(F)cc1)C(C#N)=C(/N=C/c1ccc(Cl)cc1)O3 (configuration not stated)
SK-MEL-2 melanoma
  growth: -7.31% (active)
EKVX NSCLC
  growth: 47.8%
SN12C renal
  growth: 32.4%
UO-31 renal
  growth: 39.2%
TK-10 renal
  growth: 93.5%
ACHN renal
  growth: 32.3%
CAKI-1 renal
  growth: 41.5%
A498 renal
  growth: -10.4% (active)
CCRF-CEM leukemia
  growth: 20.7%
MOLT-4 leukemia
  growth: 25.4%
SR leukemia
  growth: 18.8%
RPMI-8226 leukemia
  growth: 21.5%
OVCAR-8 ovarian
  growth: 13.6%
OVCAR-5 ovarian
  growth: 29.1%
OVCAR-4 ovarian
  growth: 80.6%
SK-OV-3 ovarian
  growth: 42.6%
IGROV1 ovarian
  growth: 29.9%
HS 578T breast
  growth: -1.77% (active)
NCI/ADR-RES ovarian
  growth: 7.87% (active)

## CNC(=O)Nc1ccc(Nc2cc(-c3ccc(-n4cccn4)cc3)[nH]n2)c(C)c1
SK-MEL-2 melanoma
  growth: 122%
EKVX NSCLC
  growth: 109%
SN12C renal
  growth: 101%
UO-31 renal
  growth: 85.4%
TK-10 renal
  growth: 138%
ACHN renal
  growth: 109%
CAKI-1 renal
  growth: 113%
A498 renal
  growth: 129%
CCRF-CEM leukemia
  growth: 93.1%
MOLT-4 leukemia
  growth: 91.1%
SR leukemia
  growth: 89%
RPMI-8226 leukemia
  growth: 93.3%
OVCAR-8 ovarian
  growth: 102%
OVCAR-5 ovarian
  growth: 111%
OVCAR-4 ovarian
  growth: 102%
SK-OV-3 ovarian
  growth: 107%
IGROV1 ovarian
  growth: 108%
HS 578T breast
  growth: 116%
NCI/ADR-RES ovarian
  growth: 99.8%

## CN1CCN(Cc2ccc(NC(=O)c3cncc(C#Cc4cnc5ccc(O[C@@H]6CCOC6)nn45)c3)cc2C(F)(F)F)CC1
SK-MEL-2 melanoma
  growth: -78.3% (active)
EKVX NSCLC
  growth: -85.8% (active)
SN12C renal
  growth: -77.4% (active)
UO-31 renal
  growth: -91.8% (active)
TK-10 renal
  growth: -83.5% (active)
ACHN renal
  growth: -100% (active)
CAKI-1 renal
  growth: -96.8% (active)
A498 renal
  growth: -94.7% (active)
CCRF-CEM leukemia
  growth: -15.8% (active)
MOLT-4 leukemia
  growth: -26% (active)
SR leukemia
  growth: -29.7% (active)
RPMI-8226 leukemia
  growth: -24.1% (active)
OVCAR-8 ovarian
  growth: -60.1% (active)
OVCAR-5 ovarian
  growth: -66% (active)
OVCAR-4 ovarian
  growth: -73.7% (active)
SK-OV-3 ovarian
  growth: -67.8% (active)
IGROV1 ovarian
  growth: -51.9% (active)
HS 578T breast
  growth: -46.9% (active)
NCI/ADR-RES ovarian
  growth: -34.5% (active)

## O=C(Nc1cc(C(F)(F)F)cc(C(F)(F)F)c1)Nc1ccc2oc(=O)ccc2c1
SK-MEL-2 melanoma
  growth: -18.5% (active)
EKVX NSCLC
  growth: 9.09% (active)
SN12C renal
  growth: -7.21% (active)
UO-31 renal
  growth: 1.64% (active)
TK-10 renal
  growth: 16.1%
ACHN renal
  growth: -3.53% (active)
CAKI-1 renal
  growth: 1.47% (active)
A498 renal
  growth: -1.96% (active)
CCRF-CEM leukemia
  growth: 17.5%
MOLT-4 leukemia
  growth: 19.7%
SR leukemia
  growth: 14%
RPMI-8226 leukemia
  growth: -21.5% (active)
OVCAR-8 ovarian
  growth: 14.2%
OVCAR-5 ovarian
  growth: 18%
OVCAR-4 ovarian
  growth: 32.6%
SK-OV-3 ovarian
  growth: -1.5% (active)
IGROV1 ovarian
  growth: 17.3%
HS 578T breast
  growth: 36.8%
NCI/ADR-RES ovarian
  growth: 4.16% (active)

## COc1ccc(C(=NNS(=O)(=O)c2ccc(C)cc2)c2ccccc2)cc1OC
SK-MEL-2 melanoma
  growth: 101%
EKVX NSCLC
  growth: 95.4%
SN12C renal
  growth: 98.9%
UO-31 renal
  growth: 77.4%
TK-10 renal
  growth: 96.6%
ACHN renal
  growth: 98%
CAKI-1 renal
  growth: 80.7%
A498 renal
  growth: 98.3%
CCRF-CEM leukemia
  growth: 102%
MOLT-4 leukemia
  growth: 98.3%
SR leukemia
  growth: 111%
RPMI-8226 leukemia
  growth: 93.6%
OVCAR-8 ovarian
  growth: 97.5%
OVCAR-5 ovarian
  growth: 103%
OVCAR-4 ovarian
  growth: 102%
SK-OV-3 ovarian
  growth: 107%
IGROV1 ovarian
  growth: 90.8%
HS 578T breast
  growth: 104%
NCI/ADR-RES ovarian
  growth: 96.8%
